The target of assay [1] is T1, Aspartate--tRNA(Asp/Asn) ligase (Mycobacterium tuberculosis (strain ATCC 25618 / H37Rv)) (UniProt P9WFW3). Further: in the data most compounds retested in dose-response had high values.
T1 sequence (whole entry): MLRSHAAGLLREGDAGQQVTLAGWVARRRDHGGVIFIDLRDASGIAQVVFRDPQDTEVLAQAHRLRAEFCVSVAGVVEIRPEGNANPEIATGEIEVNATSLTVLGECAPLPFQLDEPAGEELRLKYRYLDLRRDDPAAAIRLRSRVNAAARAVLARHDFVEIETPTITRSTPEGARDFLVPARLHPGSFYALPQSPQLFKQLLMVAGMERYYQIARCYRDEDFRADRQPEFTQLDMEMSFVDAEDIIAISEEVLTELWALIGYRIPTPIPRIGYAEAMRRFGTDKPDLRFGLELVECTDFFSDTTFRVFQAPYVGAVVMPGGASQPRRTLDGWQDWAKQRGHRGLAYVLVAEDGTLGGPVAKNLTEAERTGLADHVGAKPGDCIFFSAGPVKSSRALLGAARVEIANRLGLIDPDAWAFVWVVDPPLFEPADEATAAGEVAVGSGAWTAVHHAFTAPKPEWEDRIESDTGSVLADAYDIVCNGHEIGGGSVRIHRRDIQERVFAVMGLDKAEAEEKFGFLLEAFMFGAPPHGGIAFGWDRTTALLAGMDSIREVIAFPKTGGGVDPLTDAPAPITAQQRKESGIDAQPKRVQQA
Description: Assay for Asp RNA synthetase-1 from Mycobacterium tuberculosis. The assay is classed as functional. Set-up: scale not given: direction of the effect not stated beside the values. The following applies: 30 µM.

Assay [2] concerns the target Shiga toxin 2 (Escherichia coli O157:H7) (UniProt P09385+P09386). The experiment in a line: E. coli 0.157:H7 Shiga Toxin SOP - stx2 screening assay. The assay is classed as functional. The arrangement: scale not given: direction of the effect not stated beside the values. Conditions: 30 µM.

On to `Cc1ccccc1CSc1nc(N)cc(N2CC[C@@H](O)C2)n1`, for which the Percent Effect in assay [1] amounted to 0.861%; in assay [2] it was 5.97%.

Regarding `Cc1cc2nc(SCC(=O)N3CCOCC3)n(CC(C)C)c(=O)c2[nH]1`, the Percent Effect in assay [1] is 11.7%; in assay [2], -10.1%.

For `CCOc1cccc(C(C)NC(=O)N2CCC(C(N)=O)CC2)c1` (stereo not given), the Percent Effect is -2% in assay [1] and 11.2% in assay [2].

On to `Cn1cnc(S(=O)(=O)N2CCCC2)c1Cl`, for which the Percent Effect in assay [1] is -1.03%; in assay [2], -7.1%.

In the case of `Cc1cnn(C2CCCN(C(=O)c3sccc3C#N)C2)c1` (stereo not given), the results for the Percent Effect in assay [1] and in assay [2] were 1.95% and -36.4%, respectively.

In the case of `CCOC1COC2(CCN(Cc3ccc4c(c3)OCO4)CC2)C1` (stereo not given), the figures for the Percent Effect in assay [1] and in assay [2] were -3.53% and -2.45%, respectively.

Regarding `COc1ccccc1CN1CC[C@]2(C[C@H](OC)CO2)C1`, the Percent Effect in assay [1] was -1.25%; in assay [2] it was -21.1%.

Consider `CCCc1n[nH]c(C2CN(C(=O)c3cc(F)ccc3OC)CCO2)n1` (stereo not given), for which the Percent Effect in assay [1] worked out at 0%; in assay [2], 29.8%.

As to `CCN(C(=O)COC)C(c1cccnc1)c1ccc2c(c1)CCO2` (stereo not given), the Percent Effect in assay [1] is 2.07%; in assay [2] it was -29.4%.

Consider `CN(CCCOc1ccc(F)cc1)Cc1nc2c(cnn2C)c(=O)[nH]1`, for which the Percent Effect in assay [1] is -4.83%; in assay [2], 26.6%.

As for `CN(C(=O)Cn1nc(-c2cccs2)ccc1=O)C1CCS(=O)(=O)C1` (stereo not given), the results for the Percent Effect in assay [1] and in assay [2] were 1.02% and -35.1%, respectively.

For `Cc1occc1C(=O)N1CCC2(CC1)C(c1cnn(C)c1)CC(=O)N2C` (stereo not given), the values for the Percent Effect in assay [1] and in assay [2] were 2.49% and -8.78%, respectively.

Consider `CCS(=O)(=O)N(C)C1CCN(C(=O)c2cccc(Cl)c2)CC1`, for which the Percent Effect is -0.493% in assay [1] and 14.8% in assay [2].

For the compound `CCOc1ncccc1C(=O)N1CCCCC1c1nccs1` (stereo not given), the Percent Effect in assay [1] is -1.77%; in assay [2], 2.91%.

Consider `Cn1cc(CN2CCc3onc(COc4cccnc4)c3C2)cn1`, for which the Percent Effect in assay [1] was -6.13%; in assay [2], -65.9%.

As for `c1ccc(CN2CCOCC3(CCN(C4CCOCC4)C3)C2)cc1` (stereo not given), the Percent Effect in assay [1] stood at 6.57%; in assay [2] it was 12.2%.

`Cc1nc(C2CCN(C(=O)c3cccnc3)CC2)c2sccn12`: the Percent Effect in assay [1] was 2.04%; in assay [2], -14.1%.

Regarding `CCc1nc(CN2CCCN(Cc3cnn(C)c3)CC2)no1`, the Percent Effect in assay [1] was -10.6%; in assay [2], -4.68%.

`COc1cc2cc(C(=O)N[C@@H](C)C(=O)O)n(C)c2c(OC)c1OC`: the values for the Percent Effect in assay [1] and in assay [2] were -3.11% and -30.8%, respectively.

`Cc1cc(C2CCCN(C(=O)c3ccc(C)[nH]c3=O)C2)n[nH]1` (stereo not given): the Percent Effect is -1% in assay [1] and 3.9% in assay [2].

Regarding `COc1cccc(S(=O)(=O)N2CCn3cnc(COCC4CC4)c3C2)c1`, the Percent Effect in assay [1] was found to be 6.08%; in assay [2] it was 1.15%.

`O=C(Nc1ccc(F)cc1)N1C[C@H]2C[C@H](C(=O)N3CCOCC3)[C@@H](C1)O2`: the Percent Effect in assay [1] was 0.452%; in assay [2], -11.7%.

Turning to `O=C(NCCNc1ncccn1)C1CCN(C(=O)C2CC2)CC1`, the Percent Effect in assay [1] came out at 1.89%; in assay [2] it was 14.1%.

Consider `Cc1noc(C)c1CNC(=O)N1CCC(C(O)c2ccccc2)CC1` (stereo not given), for which the Percent Effect was -2.1% in assay [1] and -19.9% in assay [2].

For the compound `CCc1nc(C2CCCN(C(=O)CCn3ccccc3=O)C2)no1` (stereo not given), the Percent Effect in assay [1] was -0.767%; in assay [2], 7.71%.

Take `Cc1ccc(C(=O)N2CCN(CC(O)c3ccc(F)cc3)CC2)s1` (stereo not given): the Percent Effect in assay [1] came to 0.567%; in assay [2] it was 32.2%.

For the compound `COCC1CC2(CCN(Cc3cnn(C)c3)CC2)CN1c1ncccn1` (stereo not given), the Percent Effect in assay [1] is -0.238%; in assay [2], -22.6%.

`c1nc2n(n1)CC(NCc1csc(-c3ccsc3)n1)CC2` (stereo not given): the Percent Effect in assay [1] is -1.92%; in assay [2] it was -23.2%.

For the compound `CCc1csc(CCNC(=O)C2CC(=O)N(C(C)C)C2)n1` (stereo not given), the Percent Effect in assay [1] is -1.9%; in assay [2], -30.4%.

Take `O=C(CN1CCC(c2cccc(F)c2)C1)NCC(F)(F)F` (stereo not given): the Percent Effect in assay [1] is -6.79%; in assay [2], 2.95%.

Regarding `Cc1ncc2c(n1)CN(CC(=O)Nc1nncs1)CC2`, the Percent Effect in assay [1] is -3.23%; in assay [2], -20.4%.

Consider `CCC1CN(Cc2ccccc2)CCN1Cc1nnc(C2CCC2)o1` (stereo not given), for which the values for the Percent Effect in assay [1] and in assay [2] were -4.92% and -9.86%, respectively.

For the compound `CCNC(=O)N1CCCCC1CCNS(C)(=O)=O` (stereo not given), the Percent Effect in assay [1] is -3.62%; in assay [2] it was 4.69%.

In the case of `CCc1cnc2c(c1Nc1ccc(OC)cc1)c(=O)n(C)c(=O)n2C`, the Percent Effect in assay [1] is 0.831%; in assay [2], -12.8%.

As for `OCC1CCCN1c1cc(N2CCc3ccccc3C2)ncn1` (stereo not given), the Percent Effect in assay [1] is 1.24%; in assay [2], -49.8%.

Take `O=C1CC(c2ccccc2)C2(CCN(CC3CC3)CC2)N1` (stereo not given): the Percent Effect in assay [1] is -1.66%; in assay [2], -14.7%.

`O=C(Cc1ccccn1)N1CCN(C(=O)c2cccc3[nH]ncc23)CC1`: the values for the Percent Effect in assay [1] and in assay [2] were -2.75% and 1.83%, respectively.

On to `CCc1ccc(O)c(C(=O)NC2CCN(S(=O)(=O)CC)CC2)c1`, for which the Percent Effect is -3.5% in assay [1] and -13.2% in assay [2].

In the case of `CC(C)N(C)Cc1cn2c(n1)CN(Cc1ccsc1)CC2`, the Percent Effect is 1.89% in assay [1] and -40.8% in assay [2].

Regarding `Cc1csc(N2CCN(CC(=O)Nc3c(C)n[nH]c3C)CC2C)n1` (stereo not given), the Percent Effect in assay [1] stood at 2.07%; in assay [2], 17.4%.

Turning to `Cc1nc(C)n(CC2CCCN(Cc3cccc(C#N)c3)C2)n1` (stereo not given), the Percent Effect in assay [1] stood at 3.85%; in assay [2] it was 25.5%.

On to `O=C(c1cccnc1)N1CCc2ncnc(C3CCOC3)c2CC1` (stereo not given), for which the Percent Effect in assay [1] is -5.37%; in assay [2] it was -9.92%.

`CN(C)CC1CN(c2ncnc3[nH]ccc23)CCO1` (stereo not given): the Percent Effect in assay [1] was -0.0146%; in assay [2], -33.5%.

Consider `CC(C)CS(=O)(=O)N1C[C@H]2C[C@H](C(=O)NCc3ccccc3)[C@@H](C1)O2`, for which the Percent Effect in assay [1] is 2.67%; in assay [2] it was -41.8%.

As for `CC(C)n1cc(CN2CCCN(C(=O)c3cc(Cl)c[nH]3)CC2)cn1`, the Percent Effect in assay [1] is 5.29%; in assay [2], 3.9%.

(Values after ChEMBL document CHEMBL3988442, “University of Dundee, Small-Polar-MMV Screening Library” (2021).)
